Abeta rescue – compounds reversing amyloid beta toxicity in yeast | Potency, µM (titrated, usually from 46.1 µM), actives largely listed as activators | AID 1347071 | yeast expressing A-beta42, growth rescue, OD600, 48 h; response scale: 0% DMSO, 100% iron-clioquinol control | 410,000 tested, 0.063% active; also: nearly all actives have a fitted effect of over 55% in size
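Growth rescue measured by 600 nm absorbance after 48 h yeast culture at 30 C with compound. Values normalized between DMSO and an equimolar ferric chloride plus clioquinol control.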
TDP-43 yeast inh – TDP-43 toxicity inhibition in yeast; TDP-43 expressing yeast growth rescue, BacTiter-Glo, 24 h; Potency, µM (series often up to 46.1 µM), inactives show top-dose growth rescue (activation), most hits filed as activators; 410,000 tested, 1.8% active; also: % of control where 0% means no effect; nearly all actives have a fitted effect of over 50% in size
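Luminescence from BacTiter-Glo reports growth of TDP-43-expressing yeast after 24 hr at 30 deg C with compound. Cells were raffinose-pregrown to mid-log, then seeded in galactose medium at OD600=0.02.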
aSyn yeast inh – alpha-synuclein toxicity inhibition in yeast | Yeast expressing alpha-synuclein, growth rescue, BacTiter-Glo, 24 h | 370,000 tested, 0.14% active | Potency, µM (series often up to 46.1 µM), for inactives: at the top dose growth rescue (activation), actives largely listed as activators; also: % of control where 0% means no effect; nearly all actives have a fitted effect of over 65% in size
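Readout is rescue of growth in alpha-synuclein-expressing yeast, so inhibitors of toxicity appear as activators. Growth after 24 hr at 30 deg C in galactose medium is quantified by luminescence.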
FUS suppressor – suppressors of FUS proteinopathy in yeast; 390,000 tested, 0.24% active; Potency, µM (doses to about 76.6 µM), hits mostly activators; S. cerevisiae FUS-expressing, growth rescue, OD600, 24 h; AID 1347120;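 also: plate controls were DMSO vehicle for no effect and reference control for full effect; nearly all actives have a fitted effect of over 55% in size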
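S. cerevisiae expressing FUS from galactose induction served as the toxicity model. Growth after 24hr at 30C, read as absorbance at 600 nm, indicates suppression of toxicity; compounds dosed at several concentrations.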
ERG-DNA inh – ERG Ets/DNA interaction inhibition; fluorescence polarization, His-ERG Ets domain / labelled DNA; Potency, µM (series often up to 76.9 µM), for the others: top-dose FP activity, negative = inhibition, most hits filed as inhibitors; P11308; 370,000 tested, 0.028% active; active = well fitted inhibition curve with a large enough effect in the polarisation, with a control signal flat; inconclusive = small, poorly fitted or top-dose-only effect, or effect the other way, or a change in a side signal; inactive = no such curve, though single readings can be large or run the other way; the % refers to the polarisation;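 also: polarization taken with two DNA probes labelled with fluorescein and Texas red; % of control where 0% means no effect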
Target sequence (P11308 whole entry, looked up, the tested form may be a part): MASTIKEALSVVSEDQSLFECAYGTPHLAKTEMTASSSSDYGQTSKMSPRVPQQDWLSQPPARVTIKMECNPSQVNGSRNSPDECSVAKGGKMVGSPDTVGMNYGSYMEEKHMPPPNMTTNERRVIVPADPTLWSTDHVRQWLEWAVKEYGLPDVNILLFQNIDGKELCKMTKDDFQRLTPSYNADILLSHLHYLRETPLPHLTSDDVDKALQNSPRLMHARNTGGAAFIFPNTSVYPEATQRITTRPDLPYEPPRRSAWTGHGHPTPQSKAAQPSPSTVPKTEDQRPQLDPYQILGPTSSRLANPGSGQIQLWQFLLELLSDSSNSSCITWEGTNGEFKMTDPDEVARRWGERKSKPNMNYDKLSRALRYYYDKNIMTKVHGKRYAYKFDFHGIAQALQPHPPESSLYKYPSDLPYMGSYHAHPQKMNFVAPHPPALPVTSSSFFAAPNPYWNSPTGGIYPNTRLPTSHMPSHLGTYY
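His-tagged ERG Ets domain (1 uM in the protein solution; 300mM KCl, 50mM Tris-HCl, 1mM EDTA, 1mM DTT, pH 7.5) received compound, then a probe mix of 5 nM fluorescein-DNA and 100nM Texas-615-DNA. Fluorescence polarization was read for both dyes.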
Mito fusion act – mitochondrial division inhibition or fusion activation; S. cerevisiae fusion-defective mutant growth rescue, CellTiterGlo 48 h; Potency, µM (series often up to 46.1 µM), for inactives: top-dose growth rescue (activation), usual class: activators; 320,000 tested, 0.23% active; also: % of control where 0% means no effect; nearly all actives have a fitted effect of over 45% in size
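Temperature-sensitive fusion-defective S. cerevisiae (e.g. fzo1-1, mgm1-5) were grown with compound in YPEG medium (3% ethanol, 3% glycerol) for 48 hours at 37C. Growth rescue was measured as viability by CellTiterGlo luminescence after 10 minutes at ambient.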
The depositor's hits bear a star; i = inactive; ? = inconclusive; / = not tested or not shown; [ ] = dose if it differs, or a comment. The list is not random: actives were taken first. Their share in the collection is about 2.2%. Unless noted, calls follow the shape of the dose curve; as a rule, active = well fitted curve in the direction sought with a large enough effect; inconclusive = small, poorly fitted or top-dose-only effect, or another doubt; inactive = no such curve, though single readings can be large; an effect the other way counts as inactive or inconclusive. Potency is read from the fitted curve at half-maximal effect.

SMILES	Abeta rescue	TDP-43 yeast inh	aSyn yeast inh	FUS suppressor	ERG-DNA inh	Mito fusion act
COc1ccc(NCc2ccc([N+](=O)[O-])s2)cc1	i	?	20.0%	i	-0.2%	11.7%
O=C(C1CC1)n1cc(C(=S)N2CCOCC2)c2ccccc21	i	3.8%	-14.4%	i	-1.8%	-0.9%
CCCn1c(COc2cccc(C)c2)nc2ccccc21	i	?	/	?	-2.9%	/
O=C(NCCOc1ccccc1Cl)c1cc(F)c(F)cc1Cl	i	8.91µM*	13.6%	/	-1.7%	0.7%
COc1ccc(CNC(=O)C(c2ccc(C)cc2)N(Cc2cccs2)C(=O)c2ccc3c(c2)OCCO3)cc1 (centres undefined)	i	-22.7%	-6.0%	5.01µM*	7.6%	2.9%
CCc1ccc(NS(=O)(=O)c2ccc3[nH]cc(C(=O)NCCCOC(C)C)c(=O)c3c2)cc1	i	22.1%	/	i	5.5%	/
COc1ccc(C2=Nn3c(nc4sc(C(=O)Nc5cccc(C)c5)c(C)c4c3=O)SC2)cc1	i	7.8%	/	i	7.3%	/
CCCCCCC(=O)OCC(=O)c1ccc2c(c1)NC(=O)CO2	i	15.8µM*	8.4%	i	-13.1%	-0.5%
CC(NC(=O)/C(C#N)=C/c1ccc(N2CCOCC2)cc1)c1ccccc1 (centres undefined)	i	-2.8%	8.6%	i	5.5%	28.7%
COc1cc2ccccc2cc1-c1nnc(COc2ccccc2)o1	i	25.1%	6.1%	i	-9.0%	10µM*
O=C(Nc1ccc(F)cc1F)Nc1csc2ccccc12	i	11.2µM*	-23.1%	i	34.2%	8.6%
COc1cccc(NC(=O)c2csc3c2CCCC3)c1	i	17.8µM*	-6.6%	i	9.6%	-0.6%
N#Cc1c(Cl)cccc1N1CCSCC1	i	?	9.9%	i	/	/
CCN1C(=O)[C@H]2[C@@H](c3ccc(-c4ccc5c(c4)OCO5)cc3)N[C@@](Cc3ccccc3)(C(=O)OC)[C@H]2C1=O	i	-2.0%	-1.9%	i	7.2%	/
Cc1c(Cl)ccc2sc(N3CCN(C(=O)C4=COCCO4)CC3)nc12	i	?	8.0%	i	-2.0%	-13.9%
Cn1cnc([N+](=O)[O-])c1S(=O)(=O)c1ccc(Cl)cc1	i	14.1µM*	-0.5%	i	0.4%	-15.7%
O=C(C1CCN(S(=O)(=O)c2ccccc2F)CC1)N1CCc2ccccc21	i	12.6µM*	14.9%	i	4.3%	7.7%
O=C(NOC(=O)c1ccccc1F)c1ccc(OC(F)F)cc1	i	-14.8%[0.397 µM]	-4.0%	i	-4.2%	-2.0%
O=S(=O)(NCc1ccco1)c1ccc2ccccc2c1	i	?	0.1%	i	-3.6%	-2.0%
CSc1ccc(-c2cnc(N3CCC(C(N)=O)CC3)s2)cc1	/	/	/	i	/	/
Cc1cccc(Cn2c(COc3ccccc3)nc3ccccc32)c1	i	17.8µM*	?	i	-2.6%	/
O=C(O)C1=C[C@H](c2csc3ccccc23)C[C@H](OCc2ccc(CO)cc2)O1	i	11.5%	0.0%	i	-10.9%	-4.8%
CCCC(=O)Oc1c(Sc2ccc(C)cc2)c(C)nn1-c1ccccc1	i	11.2µM*	/	i	1.9%	/
O=c1cc(CSc2ccc(Cl)cc2)nc(-c2ccccn2)[nH]1	?	?	10µM*	i	-1.1%	-29.0%
COC(=O)C1CCN(C(=O)C2CC(=O)N(c3ccc(OC)cc3)C2c2ccc(OC)cc2)CC1 (centres undefined)	/	/	/	i	/	/
SMILES	Abeta rescue	TDP-43 yeast inh	aSyn yeast inh	FUS suppressor	ERG-DNA inh	Mito fusion act
COc1ccc(C(=O)C2(C(=O)NC3CCCC3)CC(c3ccccc3C(F)(F)F)=NO2)cc1 (centres undefined)	/	/	/	i	/	/
Cc1ccc(C(=O)OCC(=O)Nc2cc(C(C)(C)C)no2)c(C)c1	i	3.8%	6.1%	i	-3.1%	10.1%
CCN(CC)C(=O)CSc1nnc(-c2cccs2)o1	/	/	/	i	/	/
O=C(/C=C/c1cccs1)NC(=S)NNC(=O)Cc1cccs1	?	11.2µM*	?	i	-1.0%	-11.6%
CCn1nc(C(=O)Nc2cccc3ccccc23)c(Cl)c1Cl	i	15.8µM*	-4.4%	i	3.6%	7.8%
Cc1ccc(-n2c(SCC(=O)c3ccc(O)c(O)c3)nnc2-c2ccccc2)cc1	/	/	/	7.94µM*	/	/
CCOc1ccc(CCNC(=O)c2ccc3c(c2)N(Cc2ccccc2)C(=O)c2ccccc2S3=O)cc1OCC (centres undefined)	i	18.0%	/	25.1µM*	-3.0%	/
COc1ccccc1C(=O)O/N=C(/c1ccncc1)c1ccc([N+](=O)[O-])cc1	i	28.2µM*	13.6%	/	7.2%	2.9%
Cc1nc(-c2ccc(NC(=O)c3ccc(Br)o3)cc2)cs1	i	14.9%	-31.4%	i	-2.1%	-3.9%
CCCC1Cc2c(sc(N)c2C#N)CO1 (centres undefined)	i	12.6µM*	4.8%	i	-2.2%	2.6%
C=CCOc1ccc(/C=C/C(C)=N\O)cc1	i	10µM*	/	i	5.3%	-1.8%
COc1ccc(OCc2nnc(-c3ccccc3)o2)cc1	i	5.4%	/	i	-2.0%	/
CCOC(=O)[C@@]12CCC3=C1N(CCC3)C(=O)[C@H](CC(=O)N1CCC(c3ccccc3)CC1)C2	/	/	/	i	/	/
COc1ccccc1NC(=O)Cc1coc2cc(C)ccc12	i	11.2µM*	4.7%	i	-4.1%	3.5%
Cc1cc(-c2csc(Nc3ccccn3)n2)ccc1F	?	3.98µM*	-24.5%	i	-3.8%	-8.3%
O=C(Nc1cccs1)Nc1ccc(Br)cc1F	i	14.1µM*	-20.7%	i	-2.7%	11.7%
CCCNC(=O)COC(=O)c1cc(SC)ccc1Cl	i	-4.8%	0.2%	i	4.4%	2.5%
Cc1cccc(C(=O)OC(C)C(=O)N2CCc3ccccc3C2)c1C (centres undefined)	i	17.8µM*	6.1%	/	-12.2%	26.5%
Nc1nc(SCC(=O)N2N=C3/C(=C/c4ccco4)CCCC3C2c2ccco2)n[nH]1 (centres undefined)	i	1.2%	-1.5%	i	-7.3%	-0.5%
COc1cc(S(=O)(=O)NCc2ccccc2)ccc1Br	i	12.6µM*	2.9%	/	3.5%	0.2%
Cc1ccc2oc(C(=O)NCc3ccc4c(c3)OCO4)c(C)c2c1	i	22.4µM*	-4.5%	i	-10.8%	-1.8%
COc1ccc(C(=O)c2coc3ccc(OC(C)=O)cc23)cc1	i	12.6µM*	-13.2%	i	-7.2%	-1.0%
CCC[C@H]1[C@@H](NCc2ccccc2)CC[C@@]23CCCN2C(=O)CCC[C@@H]13	/	/	/	i	/	/
